PubChem BioAssay (NCATS)
Results filed as inconclusive are left out. Calls of active or inactive are those of the source. Unless noted, calls come from the whole dose curve; as a rule, active = well fitted curve in the direction sought with a large enough effect; inconclusive = small, poorly fitted or top-dose-only effect, or another doubt; inactive = no such curve, though single readings can be large; an effect the other way counts as inactive or inconclusive.

What was measured:
[1] = Primary qHTS for small molecule stabilizers of the endoplasmic reticulum resident proteome: Secreted ER Calcium Modulated Protein (SERCaMP) assay (AID 1508630); note: % is set by controls: 0 for no effect and ±100 for the full control effect
Outline: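 The SH-SY5Y reporter protocol was run at 3 concentrations up to 38.3 uM (primary) or 11 concentrations (follow-up): 16 h compound, 100 nM thapsigargin for 4 h, then extracellular luciferase luminescence.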

[2] = A High-Content qHTS Against Drug Library for the Identification of Small Molecules that Inhibit DYT1 Early Onset Primary Dystonia-Associated Cell Pathology (AID 1645839; calls by dose curve; note: series mostly up to about 46 µM)
Outline: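 High-content imaging quantified EGFP-TorsinA mislocalization in HEK293-derived cells inducibly expressing DYT1 mutant torsinA, after 48 h exposure to compound given together with tetracycline induction. Cell count served as a toxicity channel alongside %pathology.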

[3] = molecular target: Cytochrome P450 2D6 (Homo sapiens) (UniProt P10635); assay: Cytochrome P450 family 2 subfamily D member 6 (CYP2D6) small molecule antagonists: luciferase biochemical (cell-free) qHTS assay (AID 1645840; active = well fitted curve in the direction sought with a large enough effect in the repeat runs; an effect the other way counts as inactive or inconclusive; note: nearly all actives have a fitted effect of over 55% in size; note: potency is the fitted concentration of half-maximal effect; for activity change, negative = inhibition: series mostly up to about 57 µM; % is set by controls: 0 for no effect and ±100 for the full control effect)
Outline: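 P450-Glo CYP2D6 system: proluciferin substrate converted by enzyme to luciferin, read by luminescence proportional to activity. Enzyme-substrate mix with compound 10 min at room temperature, then NADPH regeneration 1 h before detection reagent.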

[4] = molecular target: Cytochrome P450 2C9 (Homo sapiens) (UniProt P11712); assay: Cytochrome P450 family 2 subfamily C member 9 (CYP2C9) small molecule antagonists: luciferase biochemical (cell-free) qHTS assay (AID 1645842; active = well fitted curve in the direction sought with a large enough effect in the repeat runs; an effect the other way counts as inactive or inconclusive; note: series mostly up to about 57 µM; % is set by controls: 0 for no effect and ±100 for the full control effect; nearly all actives have a fitted effect of over 55% in size)
Outline: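 P450-Glo CYP2C9 system: proluciferin substrate with enzyme in mix containing 0.4% BSA, 10 min at room temperature, then NADPH regeneration solution added and incubated 1 h at 37C. Detection reagent stopped reaction; luminescence read after 20 min as RLU.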

[5] = Primary qHTS for inhibitors of nuclear receptor binding SET domain protein 2 (NSD2) in an isogenic RCH-ACV NSD2 p.E1099K mutant (9B) (AID 1645876); note: nearly all actives have a fitted effect of over 70% in size; note: potency is the fitted concentration of half-maximal effect; for activity change, negative = viability loss: % is set by controls: 0 for no effect and ±100 for the full control effect

Cytochrome P450 2D6 (Homo sapiens), sequence (P10635 whole entry, looked up): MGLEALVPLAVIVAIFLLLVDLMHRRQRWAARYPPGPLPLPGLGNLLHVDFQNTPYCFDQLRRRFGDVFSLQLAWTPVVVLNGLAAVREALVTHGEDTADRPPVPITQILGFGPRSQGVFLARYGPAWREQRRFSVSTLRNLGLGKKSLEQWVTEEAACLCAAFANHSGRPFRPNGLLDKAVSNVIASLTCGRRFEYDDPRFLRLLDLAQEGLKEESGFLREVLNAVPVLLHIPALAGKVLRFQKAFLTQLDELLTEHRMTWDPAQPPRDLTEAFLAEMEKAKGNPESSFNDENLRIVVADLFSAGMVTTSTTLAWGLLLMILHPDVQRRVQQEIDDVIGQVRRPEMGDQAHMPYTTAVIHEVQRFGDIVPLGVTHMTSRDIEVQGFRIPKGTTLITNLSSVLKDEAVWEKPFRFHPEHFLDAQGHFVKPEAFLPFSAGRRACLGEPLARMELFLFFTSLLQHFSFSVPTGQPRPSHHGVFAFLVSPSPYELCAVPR
Cytochrome P450 2C9 (Homo sapiens), sequence (P11712 whole entry, looked up): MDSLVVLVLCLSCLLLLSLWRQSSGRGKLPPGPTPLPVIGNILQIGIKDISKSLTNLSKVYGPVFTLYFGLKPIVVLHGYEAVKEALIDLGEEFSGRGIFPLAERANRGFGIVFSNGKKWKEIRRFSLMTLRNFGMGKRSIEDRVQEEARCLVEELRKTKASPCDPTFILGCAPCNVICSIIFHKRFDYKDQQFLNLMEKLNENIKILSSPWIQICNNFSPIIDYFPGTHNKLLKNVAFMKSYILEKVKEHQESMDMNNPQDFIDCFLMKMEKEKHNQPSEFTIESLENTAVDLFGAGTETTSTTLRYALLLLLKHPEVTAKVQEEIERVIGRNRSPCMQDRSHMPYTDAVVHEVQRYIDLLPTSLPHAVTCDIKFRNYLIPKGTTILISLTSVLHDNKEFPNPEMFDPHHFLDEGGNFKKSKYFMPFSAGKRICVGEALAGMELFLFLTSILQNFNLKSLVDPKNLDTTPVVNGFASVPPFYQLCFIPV

CCc1cc(Cl)c(OC)c(C(=O)NC[C@@H]2CCCN2CC)c1O
active: Potency [3] 0.219 µM
inactive: Potency [1] | Potency [2] | Potency [4]

CC(C)(C)CC(C)(C)c1ccc(O)c(-n2nc3ccccc3n2)c1
inactive: Potency [1] | Potency [2] | Potency [3] | Potency [5]

Cn1c(=O)c2[nH]c(Br)nc2n(C)c1=O
inactive: Potency [1] | Potency [2] | Potency [3] | Potency [4] | Potency [5]

O=C1C(O)=C(O)C(=O)C(O)=C1O
inactive: Potency [1] | Potency [2] | Potency [3] | Potency [4] | Potency [5]

CCCCOC(=O)CC(CC(=O)OCCCC)(OC(C)=O)C(=O)OCCCC
inactive: Potency [1] | Potency [2] | Potency [3] | Potency [5]

N=C(N)N1CCc2ccccc2C1
inactive: activity change, negative = inhibition [1] -7.52% [at 3.88 µM] | % pathology change, negative = correction [2] 0.596% [at 4.63 µM] | activity change, negative = inhibition [3] 3.13% [at 4.83 µM] | activity change, negative = inhibition [4] 12.1% [at 4.83 µM] | activity change, negative = viability loss [5] -4.68% [at 4.96 µM]

COc1ccc(CCN(C)CCCN2CCc3cc(OC)c(OC)cc3CC2=O)cc1OC
inactive: Potency [1] | Potency [2] | Potency [3] | Potency [4] | Potency [5]

CN(Cc1ccc(C(C)(C)C)cc1)Cc1cccc2ccccc12
inactive: Potency [1] | Potency [2] | Potency [5]
active: Potency [3] 0.123 µM

CCOC(=O)c1c(N)sc2c1CCN(Cc1ccccc1)C2
inactive: Potency [1] | Potency [2]
active: Potency [3] 0.0098 µM | Potency [5] 16.8 µM

CCN[C@@H]1C[C@H](N)[C@@H](OC2OC(CN)=CCC2N)[C@H](O)[C@H]1O[C@H]1OC[C@](C)(O)[C@H](NC)[C@H]1O (some centres undefined)
inactive: activity change, negative = inhibition [1] -24.8% [at 0.478 µM] | % pathology change, negative = correction [2] 3.5% [at 0.369 µM] | activity change, negative = inhibition [3] 2.45% [at 0.91 µM] | activity change, negative = inhibition [4] 10% [at 0.91 µM] | outcome [5] inactive [at 0.588 µM]

CCOc1ccc(NC(C)=O)cc1
inactive: Potency [1] | Potency [2] | Potency [3] | Potency [4] | Potency [5]

O=[N+]([O-])c1cccc(S(=O)(=O)NCCNS(=O)(=O)c2cccc([N+](=O)[O-])c2)c1
inactive: Potency [1] | Potency [2] | Potency [3] | Potency [5]

Cc1c(-c2ccccc2)oc2c(C(=O)OCCN3CCCCC3)cccc2c1=O
active: Potency [3] 3.89 µM
inactive: Potency [1] | Potency [2] | Potency [4] | Potency [5]

CC(C)Cn1cnc2c1c(=O)n(C)c(=O)n2C
inactive: Potency [1] | Potency [2] | Potency [3] | Potency [5]

COC(=O)C(c1ccccc1Cl)N1CCc2sccc2C1 (centres undefined)
active: Potency [3] 17.4 µM
inactive: Potency [1] | Potency [2] | Potency [5]

CC(C)CCCC(C)N (centres undefined)
inactive: Potency [1] | Potency [2] | Potency [3] | Potency [5]

CNCCc1ccccn1
inactive: Potency [1] | Potency [2] | Potency [3] | Potency [5]

O=S(=O)(O)c1ccc(O)cc1
inactive: Potency [1] | Potency [2] | Potency [3] | Potency [4] | Potency [5]

CCCCCCCCCCCCCC(=O)OC(C)C
inactive: Potency [1] | Potency [2] | Potency [3] | Potency [5]

OC(C#CCN1CCCC1)(c1ccccc1)c1ccccc1
active: Potency [3] 12.3 µM
inactive: Potency [1] | Potency [2] | Potency [5]

Cc1cccc(C)c1NC(=O)CN1CCCC1
active: Potency [3] 12.3 µM
inactive: Potency [1] | Potency [2] | Potency [4] | Potency [5]

NS(=O)(=O)c1cc(C(=O)O)cc(N2CCCC2)c1Oc1ccccc1
inactive: Potency [1] | Potency [2] | Potency [3] | Potency [4] | Potency [5]

Nc1ccc(S(=O)(=O)NCc2ccccc2)cc1
inactive: Potency [1] | Potency [2] | Potency [3] | Potency [4] | Potency [5]

CCCCC(CC)COC(=O)/C=C/c1ccc(OC)cc1 (centres undefined)
inactive: Potency [1] | Potency [2] | Potency [3] | Potency [5]

CCOC(=O)[C@H](CCc1ccccc1)N[C@@H](C)C(=O)N1[C@H](C(=O)O)C[C@@H]2CCC[C@@H]21
inactive: Potency [1] | Potency [2] | Potency [3] | Potency [4] | Potency [5]

COc1ccc(CN(CCN(C)C)c2ncccn2)cc1
active: Potency [3] 0.49 µM
inactive: Potency [1] | Potency [2] | Potency [5]

NCCNC(=O)c1ccc(Cl)cn1
inactive: Potency [1] | Potency [2] | Potency [3] | Potency [4] | Potency [5]

CCOCCn1c(N2CCCN(C)CC2)nc2ccccc21
inactive: Potency [1] | Potency [2] | Potency [4] | Potency [5]
active: Potency [3] 6.92 µM

COc1ccc(C(Cl)=C(c2ccc(OC)cc2)c2ccc(OC)cc2)cc1
inactive: Potency [1] | Potency [2] | Potency [3] | Potency [5]

CN1CCN(c2cc3c(cc2F)c(=O)c(C(=O)O)cn3-c2ccc(F)cc2)CC1
active: Potency [5] 11.9 µM
inactive: Potency [1] | Potency [2] | Potency [3] | Potency [4]

CCNC(=O)NCc1cccc(Cl)c1
inactive: Potency [1] | Potency [2] | Potency [3] | Potency [5]
